Sampled rows, rich in hits. Any-hit rate of the full collection: about 2.2%.
BaF3 parental = counter-screen for JAK2V617F inhibitors: parental Ba/F3 viability inhibitors; CellTiter-Glo ATP luminescence; inhibition, % at 5.6 µM; hit rate 1.1% among 220,000;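 active means inhibition above a per-campaign cutoff, the mean inhibition of all tested compounds plus 3 SD, cut at about 27% in these data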;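 further: 0% = DMSO wells and 100% = JAK Inhibitor I control wells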
aSyn 5UTR inh = MLPCN primary screen, SNCA 5' untranslated region; hit rate 0.82% among 300,000; AID 1813; inhibition, % (tested at 7.5 µM); alpha-synuclein 5'UTR reporter, inhibitor activity; in the data active means inhibition above about 60%;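 further: H4 neuroglioblastoma cells stably carrying SNCA 5'UTR luciferase fusion; 0% = DMSO wells and 100% = positive control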
KLF5 inhibitor = suppresses KLF5 promoter-driven expression. DLD-1 KLF5 promoter-luciferase reporter, luminescence. hit rate 0.23% among 290,000. inhibition, % at 5 µM;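 active means inhibition above a per-plate limit of that plate's mean compound inhibition plus 3 SD, cut at about 60% in these data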;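 further: 0% = DMSO wells and 100% = LY294002 at 200 µM; higher means less KLF5 promoter-driven luciferase light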
APP 5UTR inh = APP translation inhibition. SH-SY5Y APP 5'UTR-luciferase reporter, luminescence. inhibition, % at 2 µM. hit rate 0.82% among 190,000. AID 1285;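 active means inhibition above a set limit, derived from the sample mean plus 3 SD, cut at about 45% in these data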
IEC-6 cytotox = IEC-6 cytotoxicity, counter-screen for KLF5 inhibitors. luminescence viability. AID 1825. hit rate 0.78% among 290,000. inhibition, % at 5 µM;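 further: 0% = plate median of test compound wells and 100% = cytotoxic reference compound wells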
Ba/F3 V617F tox = loss of viability in JAK2V617F-driven Ba/F3 cells. hit rate 1.1% among 220,000. inhibition, % at 5.6 µM. Ba/F3 EpoR-JAK2V617F viability, ATP luminescence. AID 1446;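 active means inhibition above the campaign mean plus 3 SD over all tested compounds, cut at about 24% in these data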;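 further: cytokine-independent growth of Ba/F3 cells driven by EpoR plus mutant JAK2; 0% = DMSO-treated cells and 100% = JAK inhibitor I control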
IEC-6 tox confirm = IEC-6 cytotoxicity, confirmation assay; shares compounds with IEC-6 cytotox; IEC-6 rat intestinal epithelial viability, luminescence; inhibition, % at 5 µM; hit rate 63% among 1,900; AID 1907;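 further: 0% = vehicle and 100% = reference cytotoxic drug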
Numbers without * were called inactive. Unless noted, no stated cut-off is given here; in the data, active means inhibition above about 22%; inactive means the rest.

`O=C(Nc1ccc(N2CCN(C(=O)c3ccccc3)CC2)cc1)c1ccc([N+](=O)[O-])o1` gave BaF3 parental 77*, aSyn 5UTR inh -19, KLF5 inhibitor 23, APP 5UTR inh 94*, IEC-6 cytotox 85*, Ba/F3 V617F tox 99* and IEC-6 tox confirm 35*.
O=C(Nc1ccc(NC(=O)c2ccc([N+](=O)[O-])o2)cc1Cl)c1ccco1 was read as aSyn 5UTR inh -173, KLF5 inhibitor -15, IEC-6 cytotox 101* and IEC-6 tox confirm 27*.
`COc1cc(OC)c(NC2=CC(=O)C(=O)c3ccccc32)cc1Cl` gave aSyn 5UTR inh 107*, KLF5 inhibitor 42, IEC-6 cytotox 78* and IEC-6 tox confirm 31*.
For O=C(Nc1nc(-c2ccccn2)cs1)Nc1ccc(F)cc1F the results were aSyn 5UTR inh 39, KLF5 inhibitor -3, IEC-6 cytotox 50* and IEC-6 tox confirm 47*.
Screening CC(=O)/C(C#N)=C1\NC(=O)C(Cc2ccccc2Cl)S1 (stereo not drawn) returned BaF3 parental 5, aSyn 5UTR inh -48, KLF5 inhibitor 21, APP 5UTR inh 4, IEC-6 cytotox 78*, Ba/F3 V617F tox 4 and IEC-6 tox confirm 60*.
Screening O=C1c2cccc3c([N+](=O)[O-])ccc(c23)C(=O)N1O returned aSyn 5UTR inh -35, KLF5 inhibitor -22, IEC-6 cytotox 85* and IEC-6 tox confirm 11.
CC[n+]1ccc(/C=C2\Sc3ccccc3N2CCCS(=O)(=O)[O-])c2ccccc21 was read as BaF3 parental 2, aSyn 5UTR inh -2, KLF5 inhibitor -21, APP 5UTR inh -11, IEC-6 cytotox -1 and Ba/F3 V617F tox 1.
Screening C1=C(CCNc2ncnc3c2[nH]c2ccccc23)CCCC1 returned BaF3 parental 63*, KLF5 inhibitor -35, APP 5UTR inh -25, IEC-6 cytotox 39*, Ba/F3 V617F tox 73* and IEC-6 tox confirm 24*.
`COc1ccc(-n2nnnc2-c2ccccc2)cc1` gave BaF3 parental 68*, aSyn 5UTR inh 19, KLF5 inhibitor 38, APP 5UTR inh 89*, IEC-6 cytotox 52*, Ba/F3 V617F tox 80* and IEC-6 tox confirm 50*.
Cc1onc(-c2ccccc2Cl)c1C(=O)NC1CCCCCC1 was read as aSyn 5UTR inh -28, KLF5 inhibitor 1 and IEC-6 cytotox 3.
Screening Cc1cc(NC(=O)CN2C(=O)NC(C)(c3ccc(Cl)cc3)C2=O)no1 (stereo not drawn) returned BaF3 parental -1, aSyn 5UTR inh -9, KLF5 inhibitor -9, APP 5UTR inh -21, IEC-6 cytotox 2 and Ba/F3 V617F tox -1.
COc1ccc(Nc2nnc(SCc3cn4c(C)cccc4n3)s2)cc1 was read as BaF3 parental 6, aSyn 5UTR inh -5, KLF5 inhibitor -12, APP 5UTR inh -20, IEC-6 cytotox 22*, Ba/F3 V617F tox -1 and IEC-6 tox confirm 2.
`Cc1ccc2[nH]c(=O)c(CN(Cc3cccs3)Cc3nnnn3Cc3ccccc3)cc2c1` gave BaF3 parental 7, aSyn 5UTR inh 6, KLF5 inhibitor -18, APP 5UTR inh 0, IEC-6 cytotox -4 and Ba/F3 V617F tox -1.
`CS(=O)(=O)N(CC(=O)N1CCCCCC1)c1cccc([N+](=O)[O-])c1` gave aSyn 5UTR inh 8, KLF5 inhibitor 13 and IEC-6 cytotox 2.
Screening O=C(Cn1ncc(Cl)c(Cl)c1=O)N1CCOCC1 returned BaF3 parental -8, aSyn 5UTR inh -62, KLF5 inhibitor -15, APP 5UTR inh 14, IEC-6 cytotox 4 and Ba/F3 V617F tox -1.
COc1ccc(-n2cc(-c3ccccc3)[nH]c2=S)c(OC)c1 was read as aSyn 5UTR inh -75, KLF5 inhibitor 3, IEC-6 cytotox 26* and IEC-6 tox confirm 4.
For Cn1nnnc1SCC(=O)Nc1ncc(Cl)cc1Cl the results were aSyn 5UTR inh -4.
c1ccc2sc(N3CCCN(Cc4nc(-c5cnccn5)no4)CC3)nc2c1 was read as BaF3 parental 6, aSyn 5UTR inh -4, KLF5 inhibitor -18, APP 5UTR inh 0, IEC-6 cytotox 5 and Ba/F3 V617F tox 5.
CO[C@H]1O[C@@H]2O[C@@]3(C)CC[C@H]4[C@H](C)CC[C@@H]([C@H]1C)[C@@]24OO3 was read as aSyn 5UTR inh 7.

Bioassay records deposited in PubChem BioAssay by several laboratories.
